Screening data: PubChem BioAssay, National Center for Advancing Translational Sciences (NCATS)
ATXN viability: Viability Counterscreen for Primary qHTS for Inhibitors of ATXN expression; Potency, µM (titrated, usually from 56.7 µM), actives largely listed as cytotoxic; S2 cells (HEK-293 line with an ATXN2-luciferase reporter) viability, CellTiter-Fluor protease fluorescence, 24 h; 400,000 tested, 0.49% active; AID 651635, 2014; note: nearly all actives have a fitted effect of over 40% in size
ATXN2 expr inh: Primary qHTS for Inhibitors of ATXN expression | 360,000 tested, 0.72% active | HEK-293 ATXN2-luciferase reporter, luminescence, 24 h | Potency, µM (highest dose often 57 µM), usual class: inhibitors; note: nearly all actives have a fitted effect of over 55% in size
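qHTS (up to 57 uM final) was run with 24 h compound exposure of reporter cells at 37 °C. Each well was multiplexed: SteadyGlo luminescence measured ATXN2-luciferase expression after a fluorogenic Gly-Phe-AFC viability readout (25 uM final).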
DRD3 agonist: qHTS of D3 Dopamine Receptor Agonist: qHTS | D3R DiscoveRx beta-arrestin cells, luminescence, 90 min | max activation, % | 410,000 tested, 0.58% active | AID 652048, 2013; in the data active = max activation above about 30%
Target sequence (P35462 whole entry, looked up): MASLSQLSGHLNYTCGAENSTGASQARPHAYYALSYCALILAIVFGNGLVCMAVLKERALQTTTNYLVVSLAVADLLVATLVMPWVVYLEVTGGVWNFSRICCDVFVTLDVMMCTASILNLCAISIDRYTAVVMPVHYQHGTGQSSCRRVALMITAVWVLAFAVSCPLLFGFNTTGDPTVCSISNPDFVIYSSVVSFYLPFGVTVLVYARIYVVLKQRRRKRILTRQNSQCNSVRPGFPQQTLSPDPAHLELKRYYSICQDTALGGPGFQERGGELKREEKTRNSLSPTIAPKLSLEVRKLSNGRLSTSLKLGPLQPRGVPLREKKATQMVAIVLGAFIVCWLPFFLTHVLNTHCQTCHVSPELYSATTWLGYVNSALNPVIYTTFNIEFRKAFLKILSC
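Agonist-mode cell screen: cells plated at 1500/well and incubated overnight at 37 °C, then exposed to library compounds for 90 min at 37 °C. Detection reagent was added for 30–60 min at room temperature, and luminescence was read.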
TGFb inhibitor: qHTS for Inhibitors of TGF-b; HepG2 CAGA-GFP TGF-b/SMAD3 reporter, GFP fluorescence, 18 h; TGF-beta stimulated, 500 pg/mL final; Potency, µM (highest dose often 46.1 µM), actives largely listed as inhibitors; 410,000 tested, 1.2% active; AID 588855, 2011; note: nearly all actives have a fitted effect of over 65% in size
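Smad-responsive CAGA-GFP expression was quantified in HEPG2 cells exposed to compounds and 500 pg/mL final TGF-beta for 18 h at 37 degrees C; unstimulated wells defined full inhibition.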
HepG2 tox: qHTS for Inhibitors of TGF-b: Cytotox Counterscreen; Potency, µM (highest dose often 46.1 µM), actives largely listed as cytotoxic; 410,000 tested, 0.76% active; HepG2 CAGA-GFP viability, ATP luminescence, 18 h
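CellTiter-Glo luminescence gave cytotoxicity after 18 hours at 37 degrees C. The cells were HepG2 CAGA-GFP in 1% FBS DMEM, stimulated with 500 pg/mL TGF-beta after compound addition. %Activity was normalised to no-cell wells (complete cell-killing) and DMSO (no toxicity), and curves were fitted and classified.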
D3 antag: qHTS of D3 Dopamine Receptor Antagonist: qHTS; D3R cells, DiscoveRx beta-arrestin luminescence, antagonist mode; hits give low values; max response, negative = inhibition, %; 360,000 tested, 2.5% active; AID 652054, 2013; in the data active = max response below about -50%; inconclusive = no clear call, values can overlap the other calls
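Cells plated overnight at 1500 cells/well, then exposed to library compounds with dopamine controls for 90 minutes at 37 degrees C. DiscoveRx reagent added for 30–60 minutes at room temperature; luminescence read, quantitative HTS format.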
A number is an active result; ! = a repeat was not active. This is a sample that favours compounds with a hit; in the whole collection about 4.7% have one here. Unless noted, calls come from the whole dose curve; as a rule, active = well fitted curve in the direction sought with a large enough effect; inconclusive = small, poorly fitted or top-dose-only effect, or another doubt; inactive = no such curve, though single readings can be large; an effect the other way counts as inactive or inconclusive.

How did CCCNC(=O)Cn1ncc2c3ccccc3n(CCC)c2c1=O do in these assays?
ATXN viability: inactive; ATXN2 expr inh: inactive; DRD3 agonist: inactive; TGFb inhibitor: inactive; HepG2 tox: inactive

How did CN1CCN(c2ccccc2NC(=O)C(Cc2ccccc2)n2cccc2)CC1 (stereo unspecified) do in these assays?
ATXN viability: 30µM; ATXN2 expr inh: inactive; DRD3 agonist: inactive; TGFb inhibitor: inactive; HepG2 tox: inactive; D3 antag: inactive

How did Cc1ccc2occ(CC(=O)N(Cc3ccc(Cl)cc3)Cc3ccco3)c2c1 do in these assays?
ATXN viability: inactive; ATXN2 expr inh: inactive; DRD3 agonist: inactive; TGFb inhibitor: 16µM; HepG2 tox: inactive

Results for CCOc1ccc(-c2nn3c(-c4ccc(F)cc4)nnc3s2)cc1 ?
ATXN viability: inactive; ATXN2 expr inh: inactive; DRD3 agonist: inactive; TGFb inhibitor: inactive; HepG2 tox: inactive; D3 antag: -64

Results for CCCCNC(=O)Oc1cccc(N2CCCC2=O)c1 ?
ATXN viability: inactive; ATXN2 expr inh: inactive; DRD3 agonist: inactive; TGFb inhibitor: inactive; HepG2 tox: inactive; D3 antag: -69

Results for Cc1cccc(NC(=O)/C(C#N)=C/c2ccc(C)o2)c1 ?
ATXN viability: inactive; ATXN2 expr inh: inactive; DRD3 agonist: inactive; TGFb inhibitor: inactive; HepG2 tox: inactive

How did CC(C)(C)C(=O)C(Cl)C(=O)Nc1ccccc1 (stereo unspecified) do in these assays?
ATXN viability: inactive; DRD3 agonist: inactive; TGFb inhibitor: inconclusive; HepG2 tox: 8.9µM; D3 antag: inactive

What do the screens show for `CS(=O)(=O)Nc1cc2occ(NC=O)c(=O)c2cc1Oc1ccccc1`?
ATXN viability: inactive; DRD3 agonist: inactive

Results for CC1CCCCN1S(=O)(=O)c1ccc(C(=O)Nc2sc3c(c2C(N)=O)CC(C)(C)NC3(C)C)cc1 (stereo unspecified) ?
ATXN viability: inactive; ATXN2 expr inh: inactive; DRD3 agonist: inactive; TGFb inhibitor: inactive; HepG2 tox: inactive

How did CC(=O)Nc1ccc(OCC(O)CN2CCN(c3ccc(C)c(Cl)c3)CC2)cc1 (stereo unspecified) do in these assays?
ATXN viability: inactive; ATXN2 expr inh: inconclusive; DRD3 agonist: inactive; TGFb inhibitor: inactive; HepG2 tox: inactive; D3 antag: -144

How did CCOC(=O)C1CCN(Cc2ccc(OC)c(OCc3ccccc3)c2)CC1 do in these assays?
ATXN viability: inactive; ATXN2 expr inh: inactive; DRD3 agonist: inactive; TGFb inhibitor: inactive; HepG2 tox: inactive; D3 antag: -64.6

How did CCCCN1CC(=O)N2[C@@H]3c4cc(OC)ccc4OC[C@@H]3[C@H](C(=O)OCC)[C@]2(C)C1=O do in these assays?
ATXN viability: inactive; ATXN2 expr inh: inactive; DRD3 agonist: 49.1; TGFb inhibitor: inactive; HepG2 tox: inactive; D3 antag: inactive

What do the screens show for `O=C(O)c1ccc(Nc2nc3ccccc3n3cnnc23)cc1`?
ATXN viability: inactive; ATXN2 expr inh: inactive; DRD3 agonist: inactive; TGFb inhibitor: inactive; HepG2 tox: inactive

What do the screens show for `CCN1C(=O)/C(=C\N2CCN(C)CC2)SC1=S`?
ATXN viability: inactive; ATXN2 expr inh: inactive; DRD3 agonist: inactive; TGFb inhibitor: inactive; HepG2 tox: inactive; D3 antag: inactive

How did Cc1ccc(CN2C[C@H](Sc3ccccn3)C[C@H]2C(=O)Nc2ccc3sc(C)nc3c2)cc1 do in these assays?
ATXN viability: inactive

Results for COc1ccc(NC(=O)/C=C/c2ccc(S(=O)(=O)N3CCOCC3)cc2)cc1 ?
ATXN viability: inactive; ATXN2 expr inh: inactive; DRD3 agonist: inactive; TGFb inhibitor: inactive; HepG2 tox: inactive; D3 antag: inactive

What do the screens show for `COc1ccccc1N1C(N)=NC(N)=NC1(C)C`?
ATXN viability: inactive; ATXN2 expr inh: inactive; DRD3 agonist: inactive; TGFb inhibitor: inactive; HepG2 tox: inactive; D3 antag: -53!
